The supplement of paper PMC11732987, “Enantioselective OTUD7B fragment discovery through chemoproteomics screening and high-throughput optimisation” (Communications Chemistry, 2025)
Unmarked numbers belong to inactive results.

What follows are compounds tested against T1, VCPIP1 (UniProt Q96JH7) (assay: log2 ratio of Biotin-Ahx-Ub-VS probe labelling (fragment/DMSO); higher = less target engagement (more negative = stronger competition), active = hit call of the paper (q ≤ 0.05, log2 ratio ≤ -1)). Settings: compound concentration: 200 uM; treatment time: 3 h.
T1 sequence (whole entry): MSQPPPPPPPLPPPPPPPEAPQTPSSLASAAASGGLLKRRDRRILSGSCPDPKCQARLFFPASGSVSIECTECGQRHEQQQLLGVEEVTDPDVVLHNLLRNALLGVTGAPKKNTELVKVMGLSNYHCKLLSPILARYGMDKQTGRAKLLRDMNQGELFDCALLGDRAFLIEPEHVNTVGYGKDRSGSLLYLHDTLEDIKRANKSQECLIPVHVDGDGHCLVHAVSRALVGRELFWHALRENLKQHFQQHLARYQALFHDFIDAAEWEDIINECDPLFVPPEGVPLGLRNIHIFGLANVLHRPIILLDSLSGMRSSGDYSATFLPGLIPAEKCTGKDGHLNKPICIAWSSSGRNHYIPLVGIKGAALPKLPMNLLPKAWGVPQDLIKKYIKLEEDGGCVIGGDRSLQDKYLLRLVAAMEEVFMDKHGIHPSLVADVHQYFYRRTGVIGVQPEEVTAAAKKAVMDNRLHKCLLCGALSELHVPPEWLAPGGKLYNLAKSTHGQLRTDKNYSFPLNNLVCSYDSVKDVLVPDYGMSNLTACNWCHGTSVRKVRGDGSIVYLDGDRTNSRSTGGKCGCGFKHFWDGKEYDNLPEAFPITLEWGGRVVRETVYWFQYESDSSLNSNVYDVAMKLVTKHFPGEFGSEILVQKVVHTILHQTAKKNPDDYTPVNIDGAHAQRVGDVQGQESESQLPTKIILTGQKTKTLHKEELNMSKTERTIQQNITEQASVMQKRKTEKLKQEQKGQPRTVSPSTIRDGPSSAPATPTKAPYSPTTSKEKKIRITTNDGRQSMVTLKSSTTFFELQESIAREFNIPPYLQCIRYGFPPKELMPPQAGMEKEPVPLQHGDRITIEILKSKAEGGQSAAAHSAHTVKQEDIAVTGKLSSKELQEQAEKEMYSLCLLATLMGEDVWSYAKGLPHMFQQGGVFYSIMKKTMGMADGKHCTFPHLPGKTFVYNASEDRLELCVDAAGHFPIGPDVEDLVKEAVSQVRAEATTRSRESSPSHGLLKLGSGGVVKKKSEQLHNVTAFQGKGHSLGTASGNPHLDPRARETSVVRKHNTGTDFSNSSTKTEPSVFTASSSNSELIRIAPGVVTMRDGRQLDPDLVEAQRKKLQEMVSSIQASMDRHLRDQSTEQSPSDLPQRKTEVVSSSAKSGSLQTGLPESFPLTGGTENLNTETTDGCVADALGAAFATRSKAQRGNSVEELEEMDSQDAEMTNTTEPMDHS
Description: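 Competitive ABPP in HEK293T cell lysate. Lysates were treated with each chloroacetamide fragment at 200 µM for 3 h, then with Biotin-Ahx-Ub-VS (0.5 µM, 1 h), NeutrAvidin-enriched and analysed by diaPASEF LC-MS/MS. Protein LFQ was median-normalised; average log2 ratio is fragment/DMSO from an unpaired t-test (n=3 treated, n=44 DMSO). Hits: q ≤ 0.05, log2 ratio ≤ -1, unique peptides ≥ 2.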
With `O=C(CCl)N1CCC[C@@H]1c1ccon1` the “log2 ratio of Biotin-Ahx-Ub-VS probe labelling” value (“log2 ratio” below) was -0.499. For `O=C(CCl)NCc1ccc(N2CCOCC2)c(F)c1`, the “log2 ratio” value was -2.18 (active). For `CC(NC(=O)CCl)c1cnn(C2CC2)c1` (configuration not stated), the “log2 ratio” value was -1.15 (active). `NC(=O)C1CCCN(C(=O)CCl)C1` (configuration not stated) was tested, and the “log2 ratio” value was -0.167. For `Cc1cc(CC(C)NC(=O)CCl)n[nH]1` (configuration not stated), the “log2 ratio” value was 0.107. In the case of `O=C(CCl)N(Cc1ccsc1)C1CC1`, the “log2 ratio” value is reported as -0.642. In the case of `O=C(CCl)N1CCC(C(=O)N2CCCCCC2)CC1`, the “log2 ratio” value is reported as -0.246.
